PubChem BioAssay (NCATS)
Inconclusive results are not listed. Activity calls are given as the source filed them. Unless noted, calls come from the whole dose curve; as a rule, active = well fitted curve in either direction with a large enough effect (not every such curve was filed as active); inconclusive = small, poorly fitted or top-dose-only effect, or another doubt; inactive = flat fitted curve, though single readings scatter.

Experiments:
[1] = AP1 Signaling Pathway (AID 357); details: ME-180 AP-1-bla reporter, EGF-induced, beta-lactamase ratio, 5 h; at 17.2 µM (top of the series) unless noted; note: % is set by controls: 0 for no effect and ±100 for the full control effect
How it was run: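 Modulation of EGF-driven AP-1 transcription was assessed with a beta-lactamase reporter in ME-180 cells. Compound and EC50 EGF were co-incubated 5 hours at 37 °C before 2.5-hour CCF4 loading at room temperature and dual-emission reading.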

[2] = NFAT Signaling Pathway (AID 444); details: Jurkat NFAT-bla M1, carbachol, beta-lactamase ratio, 5 h; at 17.2 µM (top of the series) unless noted;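 note: carbachol stimulus at about its EC50 of 1 µM final; % is set by controls: 0 for no effect and ±100 for the full control effect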
How it was run: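 Jurkat cells with NFAT-driven β-lactamase reporter and co-expressed M1 receptor, stimulated with carbachol (final 1 uM, ~EC50), compound titration, 5 h at 37 °C. CCF4 loaded 1 h at RT; 460/530 nm ratio gave %activity and AC50.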

[3] = Stat Signaling Pathway (AID 446); details: ME-180 SIE beta-lactamase reporter, IL-6 stimulated, 5 h; at 17.2 µM (top of the series) unless noted;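 note: ME-180 cervical cancer cells given 40 pM IL-6 alongside compound; SIE-controlled beta-lactamase reporter measured as 460/530 nm FRET emission ratio; % is set by controls: 0 for no effect and ±100 for the full control effect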
How it was run: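 Screening format detects activators and inhibitors alike: ME-180 SIE-bla cells stimulated at 40 pM IL-6 for 5 hrs with compound, then dual-emission beta-lactamase read at 405 nm excitation.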

[4] = target: Glucocorticoid receptor (Homo sapiens) (UniProt P04150); assay: GR-GFP Redistribution (AID 450;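 active = compounds whose dose series gives a full or clear partial fitted curve of increased nuclear translocation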; note: potency is the fitted concentration of half-maximal effect)
[5] = qHTS Assay for Identification of Small Molecule Agonists for Hypoxia Response Element Signaling Pathway (AID 914; active = well fitted activation curve with a large enough effect in the signal ratio, with a control signal flat, not every such curve was filed as active; the % refers to the signal ratio; note: % of control where 0% means no effect); details: ME-180 (cervical carcinoma) HRE-bla reporter, beta-lactamase ratio, CoCl2, 17 h; activation: hits give high values
How it was run: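 Reporter activity (beta-lactamase, CCF4 460nm/530nm ratio) in HRE-bla ME-180 cells is recorded after 17 h compound exposure with EC50 CoCl2 at 37 degrees Celsius. AC50 values come from titration data.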

[6] = target: 3',5'-cyclic-AMP phosphodiesterase 4B (Homo sapiens) (UniProt Q07343); assay: qHTS Assay for Inhibitors of PDE-IV (AID 607; active = well fitted activation curve with a large enough effect in the main read-out, with a control signal flat, not every such curve was filed as active; note: % of control where 0% means no effect)
How it was run: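 The readout is membrane depolarisation from a cAMP-sensing CNG channel, detected with a potential dye at ex 535/em 590. Cells were HEK293-derived (endogenous PDE-IV) at 1000 cells/well, titrated up to 22.9 uM final.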

[7] = qHTS Assay for Identification of Small Molecule Agonists for Thrombopoietin (TPO) Signaling Pathway (AID 917; active = well fitted curve in the direction sought with a large enough effect; an effect the other way counts as inactive or inconclusive; note: % is set by controls: 0 for no effect and ±100 for the full control effect)
How it was run: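 Murine Ba/F3 cells expressing human TPO receptor and GPIIb-promoter luciferase, IL-3-starved overnight, given compound plus TPO at 26 pM (EC50). After 24 h at 37 C, 5% CO2, luminescence read.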

[8] = target: Pyruvate kinase (Leishmania mexicana) (UniProt Q27686); assay: qHTS Validation Assay for Inhibitors of Leishmania Mexicana Pyruvate Kinase (AID 945; active = well fitted curve in the direction sought with a large enough effect; an effect the other way counts as inactive or inconclusive;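 note: 0% = DMSO only neutral control wells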)
How it was run: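 Mutant LmPYK (E451W), 0.2 nM, plus 0.5 mM PEP and 0.1 mM ADP in 50 mM imidazole pH 7.2 containing 0.01% Tween 20 and 0.05% BSA. Incubated 1 h at room temperature; luminescence via PKLight, normalized to DMSO.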

[9] = target: Pyruvate kinase PKM (Homo sapiens) (UniProt P14618); assay: qHTS Assay for Activators of Human Muscle Pyruvate Kinase (AID 954; active = well fitted curve in the direction sought with a large enough effect, not every such curve was filed as active;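 note: 0% = uninhibited enzyme and -100% = no enzyme or full thiadiazolimine inhibition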)
How it was run: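 Reaction: 0.1 nM purified PKM2 with 0.5 mM phosphoenolpyruvate and 0.1 mM ADP, room temperature, 1 h. Readout: luciferase-based ATP luminescence after stop reagent. Activators judged against a 0.3 nM enzyme column.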

[10] = target: Alpha-galactosidase A (Homo sapiens) (UniProt P06280); assay: Counterscreen for Glucocerebrosidase Inhibitors: qHTS Assay for Human alpha-Galactosidase at pH 4.5 (AID 992; active = well fitted curve in the direction sought with a large enough effect; an effect the other way counts as inactive or inconclusive; note: 0% is about no effect)
How it was run: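 Concentration-response curves (0.7 nM to 77 uM final) were modeled with the Hill equation to give AC50. Reactions: 2 nM enzyme, 80 uM fluorogenic alpha-galactoside, pH 4.5 citric acid buffer, 20 min, room temperature.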

[11] = target: alpha-glucosidase (Oryza sativa, rice) (UniProt Q653V4); assay: Counterscreen for Glucocerebrosidase Inhibitors: qHTS Assay for Rice alpha-Glucosidase at pH 5.0 (AID 997; active = well fitted curve in the direction sought with a large enough effect; an effect the other way counts as inactive or inconclusive;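 note: 0% = full activity with enzyme and -100% = basal without enzyme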)
How it was run: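 Rice alpha-glucosidase (4 nM final) with 400 uM 4-methylumbelliferyl-alpha-D-glucopyranoside in citrate buffer pH 5.0, 20 min at room temperature, stopped at pH 10; fluorescence 365/440 nm, compounds 0.7 nM–77 uM, AC50 from Hill fits.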

[12] = target: Guanine nucleotide-binding protein G(i) subunit alpha-1 (Homo sapiens) (UniProt P63096); assay: qHTS Assay for Inhibitors of RGS12 GoLoco Motif Activity (Green Fluorophore) (AID 879; active = well fitted curve in the direction sought with a large enough effect; an effect the other way counts as inactive or inconclusive;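 note: 0% = labeled peptide with Gαi1 and full inhibition = labeled peptide alone without protein; negative values mean loss of peptide binding seen as reduced polarization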)
How it was run: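 Fluorescence polarization assay: 50 nM Gαi1 with 10 nM FITC-labeled RGS12 GoLoco peptide in 10 mM Tris pH 7.5, 150 mM NaCl, 0.1 mM GDP, 0.05% NP40, 10 min at room temperature with compound.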

Glucocorticoid receptor (Homo sapiens), sequence (P04150 whole entry, looked up): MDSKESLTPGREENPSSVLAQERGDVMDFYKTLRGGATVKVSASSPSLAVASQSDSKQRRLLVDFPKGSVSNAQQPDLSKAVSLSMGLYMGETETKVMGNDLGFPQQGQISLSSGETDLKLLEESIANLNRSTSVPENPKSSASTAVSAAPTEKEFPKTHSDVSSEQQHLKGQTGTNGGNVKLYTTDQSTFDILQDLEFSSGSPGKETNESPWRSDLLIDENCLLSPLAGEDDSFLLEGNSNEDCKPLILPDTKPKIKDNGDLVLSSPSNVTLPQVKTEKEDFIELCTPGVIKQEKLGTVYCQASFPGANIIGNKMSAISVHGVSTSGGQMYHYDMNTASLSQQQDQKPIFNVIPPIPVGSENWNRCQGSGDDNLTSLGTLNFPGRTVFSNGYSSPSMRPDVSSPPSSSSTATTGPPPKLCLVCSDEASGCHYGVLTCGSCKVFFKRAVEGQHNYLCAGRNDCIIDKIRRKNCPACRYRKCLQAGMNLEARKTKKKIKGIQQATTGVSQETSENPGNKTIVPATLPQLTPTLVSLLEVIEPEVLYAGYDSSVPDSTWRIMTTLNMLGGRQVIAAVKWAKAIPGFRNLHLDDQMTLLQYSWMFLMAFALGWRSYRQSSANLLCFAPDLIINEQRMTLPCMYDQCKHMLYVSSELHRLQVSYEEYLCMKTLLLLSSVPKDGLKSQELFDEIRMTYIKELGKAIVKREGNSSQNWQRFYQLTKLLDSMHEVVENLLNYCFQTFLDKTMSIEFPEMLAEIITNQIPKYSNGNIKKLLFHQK
Pyruvate kinase PKM (Homo sapiens), sequence (P14618 whole entry, looked up): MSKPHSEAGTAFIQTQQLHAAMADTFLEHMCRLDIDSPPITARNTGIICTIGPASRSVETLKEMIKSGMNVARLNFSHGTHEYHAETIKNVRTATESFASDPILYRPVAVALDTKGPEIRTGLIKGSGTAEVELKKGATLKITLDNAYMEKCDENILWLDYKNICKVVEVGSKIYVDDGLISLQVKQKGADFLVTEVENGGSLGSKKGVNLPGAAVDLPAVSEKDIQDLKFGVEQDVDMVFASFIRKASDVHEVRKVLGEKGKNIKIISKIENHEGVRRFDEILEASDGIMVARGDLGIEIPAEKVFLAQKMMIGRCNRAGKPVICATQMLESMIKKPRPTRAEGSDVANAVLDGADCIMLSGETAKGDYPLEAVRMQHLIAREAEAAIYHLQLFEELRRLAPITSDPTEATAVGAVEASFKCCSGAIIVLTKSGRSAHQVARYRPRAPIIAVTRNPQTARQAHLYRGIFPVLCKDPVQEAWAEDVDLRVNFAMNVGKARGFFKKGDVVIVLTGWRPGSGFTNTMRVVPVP
Pyruvate kinase (Leishmania mexicana), sequence (Q27686 2-499 E452W): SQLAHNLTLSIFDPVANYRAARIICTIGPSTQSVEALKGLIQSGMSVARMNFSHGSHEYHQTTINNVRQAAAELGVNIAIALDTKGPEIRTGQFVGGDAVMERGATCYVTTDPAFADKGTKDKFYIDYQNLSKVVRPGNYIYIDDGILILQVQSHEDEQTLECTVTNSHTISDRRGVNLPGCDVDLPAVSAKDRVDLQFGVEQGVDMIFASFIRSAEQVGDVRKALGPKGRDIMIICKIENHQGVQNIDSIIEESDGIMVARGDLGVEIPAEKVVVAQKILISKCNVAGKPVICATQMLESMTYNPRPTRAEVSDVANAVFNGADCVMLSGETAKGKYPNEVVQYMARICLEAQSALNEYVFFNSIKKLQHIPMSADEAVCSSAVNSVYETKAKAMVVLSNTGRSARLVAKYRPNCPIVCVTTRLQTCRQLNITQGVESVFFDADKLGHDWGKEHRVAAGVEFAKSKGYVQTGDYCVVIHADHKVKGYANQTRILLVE
3',5'-cyclic-AMP phosphodiesterase 4B (Homo sapiens), sequence (Q07343 whole entry, looked up): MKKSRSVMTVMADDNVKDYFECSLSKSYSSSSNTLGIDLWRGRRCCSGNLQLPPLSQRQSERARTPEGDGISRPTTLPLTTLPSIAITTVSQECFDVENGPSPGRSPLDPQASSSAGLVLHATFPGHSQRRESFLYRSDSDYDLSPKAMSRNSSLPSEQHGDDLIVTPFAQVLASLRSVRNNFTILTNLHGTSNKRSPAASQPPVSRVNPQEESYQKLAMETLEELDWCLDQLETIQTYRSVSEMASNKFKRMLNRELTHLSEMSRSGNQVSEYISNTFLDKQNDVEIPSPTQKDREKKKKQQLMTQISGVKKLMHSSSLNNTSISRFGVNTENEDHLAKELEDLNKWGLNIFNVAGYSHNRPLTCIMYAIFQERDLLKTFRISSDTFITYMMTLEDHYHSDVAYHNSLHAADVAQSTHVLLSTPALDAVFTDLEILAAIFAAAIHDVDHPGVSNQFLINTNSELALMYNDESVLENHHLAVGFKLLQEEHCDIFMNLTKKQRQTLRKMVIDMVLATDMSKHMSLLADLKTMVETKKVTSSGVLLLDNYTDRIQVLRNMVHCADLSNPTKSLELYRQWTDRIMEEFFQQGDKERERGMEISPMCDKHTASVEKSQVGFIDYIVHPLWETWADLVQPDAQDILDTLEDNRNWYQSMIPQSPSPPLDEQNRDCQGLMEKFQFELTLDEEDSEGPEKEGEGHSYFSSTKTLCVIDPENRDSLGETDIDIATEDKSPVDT
Alpha-galactosidase A (Homo sapiens), sequence (P06280 whole entry, looked up): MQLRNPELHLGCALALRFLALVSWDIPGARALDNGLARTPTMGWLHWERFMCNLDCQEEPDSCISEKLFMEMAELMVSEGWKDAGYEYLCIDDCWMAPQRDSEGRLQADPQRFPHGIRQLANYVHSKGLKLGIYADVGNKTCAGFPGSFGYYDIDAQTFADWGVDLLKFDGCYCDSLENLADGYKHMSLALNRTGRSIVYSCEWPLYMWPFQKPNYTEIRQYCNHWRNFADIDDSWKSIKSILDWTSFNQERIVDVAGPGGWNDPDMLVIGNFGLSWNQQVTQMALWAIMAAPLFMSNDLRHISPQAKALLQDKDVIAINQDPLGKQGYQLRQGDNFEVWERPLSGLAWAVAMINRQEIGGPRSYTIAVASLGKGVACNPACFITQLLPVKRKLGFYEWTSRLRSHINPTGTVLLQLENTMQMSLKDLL
Guanine nucleotide-binding protein G(i) subunit alpha-1 (Homo sapiens), sequence (P63096 whole entry, looked up): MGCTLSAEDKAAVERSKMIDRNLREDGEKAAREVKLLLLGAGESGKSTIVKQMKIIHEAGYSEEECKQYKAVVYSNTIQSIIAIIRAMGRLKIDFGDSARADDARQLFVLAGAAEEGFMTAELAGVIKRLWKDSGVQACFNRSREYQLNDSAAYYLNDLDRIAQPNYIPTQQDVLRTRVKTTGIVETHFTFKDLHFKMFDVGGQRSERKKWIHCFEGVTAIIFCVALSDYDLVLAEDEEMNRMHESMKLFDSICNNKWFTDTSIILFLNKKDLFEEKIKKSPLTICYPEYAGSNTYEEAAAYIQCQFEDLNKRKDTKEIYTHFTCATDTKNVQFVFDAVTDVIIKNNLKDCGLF

COc1ccc(CNC(=O)c2c(C)cc(=O)oc2C)cc1OC
inactive: activity change, negative = inhibition [1] 13.7% | activity change, negative = inhibition [2] 13.8% | activity, negative = inhibition [3] 9.9% | Potency [4] > 20.6 µM | activation [5] 12.6%

COc1ccc(Cn2ccnc2)cc1Br
inactive: activity change, negative = inhibition [1] 4.25% | activity change, negative = inhibition [2] -14% | Potency [4] > 20.6 µM

Clc1ccc(SCc2cn3ccsc3n2)cc1
inactive: activity change, negative = inhibition [1] -22.5% | activity change, negative = inhibition [2] 9.85% | Potency [4] > 20.6 µM

CCOC(=O)CSC1=C(C#N)C(=O)NC(c2ccc(OC)c(OC)c2)S1 (centres undefined)
active: activity change, negative = inhibition [2] -123%
inactive: activity change, negative = inhibition [1] -12.5% | Potency [4] > 20.6 µM

COCc1cc(C)nc(SCC(=O)Nc2ccc(C)c(C)c2)c1C#N
inactive: activity change, negative = inhibition [1] 2.07% | activity change, negative = inhibition [2] 3.23% | Potency [4] > 20.6 µM

CN1[C@@H]2CC(OC(=O)[C@@H](CO)c3ccccc3)C[C@H]1[C@H]1O[C@H]12 (some centres undefined)
inactive: activity change, negative = inhibition [1] 4.86% [at 38 µM] | activity, negative = inhibition [3] 13.4% [at 38 µM] | Potency [6] | Potency [7] | Potency [8] | outcome [9] | outcome [10] | outcome [11]
active: activity change, negative = inhibition [2] -57.6% [at 38 µM]

O=C(NCc1cccnc1)c1ccc(=O)oc1
inactive: activity change, negative = inhibition [1] 10.5% | activity change, negative = inhibition [2] -0.473% | activity, negative = inhibition [3] 0.949% | Potency [4] > 20.6 µM | activation [5] 10.6%

COc1ccc2c(C)nc(Nc3nc(C)cc(C)n3)nc2c1
inactive: activity change, negative = inhibition [1] -4.83% | activity change, negative = inhibition [2] -4.96% | activity, negative = inhibition [3] 7.03% | Potency [4] > 20.6 µM | activation [5] -6.59%

ClC(Br)=C(n1cnc2ccccc21)n1cnc2ccccc21
inactive: activity change, negative = inhibition [1] -25.5% | activity change, negative = inhibition [2] -11.4% | Potency [4] > 20.6 µM

CN1c2ccccc2-c2nc3ccccc3n2C1c1ccco1 (centres undefined)
inactive: activity change, negative = inhibition [1] 5.2% | activity change, negative = inhibition [2] -6.44% | activity, negative = inhibition [3] -0.11% | Potency [4] > 20.6 µM | activation [5] -8.71%

c1ccc2c(c1)CCC[C@H]2C1=NCCN1
inactive: activity change, negative = inhibition [1] 4.49% [at 38 µM] | activity change, negative = inhibition [2] -2.65% [at 38 µM] | activity, negative = inhibition [3] 7.24% [at 38 µM] | Potency [6] | outcome [12] | Potency [7] | Potency [8] | outcome [9] | outcome [10] | outcome [11]
